PubChem BioAssay (NCATS)
Results filed as inconclusive are left out. Calls of active or inactive are those of the source. Calls follow the shape of the dose curve; as a rule, active = well fitted inhibition curve with a large enough effect; inconclusive = small, poorly fitted or top-dose-only effect; inactive = flat fitted curve, though single readings scatter.

Columns and labels:
Assay in all cases: qHTS profiling for inhibitors of Plasmodium falciparum proliferation (AID 504749); also: nearly all actives have a fitted effect of over 60% in size
Conditions in all cases: P. falciparum in erythrocytes, SYBR Green DNA, 72 h; series mostly up to 28.7 µM
[1] = system: 7G8
In short: (§1)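 Three-day growth assay of blood-stage parasites in erythrocytes (0.3% parasitemia, 2.5% hematocrit) at 37 C, 5% CO2, quantified by SYBR Green DNA staining after overnight detergent lysis.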

[2] = system: ATS95
In short: as §1

[3] = system: CP201
In short: as §1

[4] = system: CP203
In short: as §1

[5] = system: CP250
In short: as §1

[6] = system: CP256
In short: as §1

[7] = system: CP262
In short: as §1

[8] = system: CP265
In short: as §1

[9] = system: CP269
In short: as §1

[10] = system: CP315
In short: as §1

[11] = system: CP325
In short: as §1

[12] = system: CP329
In short: as §1

[13] = system: DIV30
In short: as §1

[14] = system: ECU
In short: as §1

[15] = system: N140
In short: as §1

[16] = system: PAD
In short: as §1

[17] = system: PC15
In short: as §1

[18] = system: SC27B
In short: as §1

[19] = system: TAB113
In short: as §1

[20] = system: TAB165
In short: as §1

Measured: Potency

CN(C)CC/C=C1\c2ccccc2COc2ccc(CC(=O)O)cc21
inactive: [1] | [2] | [3] | [4] | [5] | [6] | [7] | [8] | [9] | [10] | [11] | [12] | [13] | [14] | [15] | [16] | [17] | [18] | [19] | [20]

NC[C@@H]1O[C@H](OC2[C@@H](CO)O[C@@H](OC3[C@H](O)[C@H](N)C[C@H](N)[C@H]3OC3O[C@H](CO)[C@@H](O)[C@H](O)[C@@H]3N)[C@H]2O)C(N)[C@H](O)[C@@H]1O (some centres not stated)
inactive: [1] | [2] | [3] | [4] | [5] | [6] | [7] | [8] | [9] | [10] | [11] | [12] | [13] | [14] | [15] | [16] | [17] | [18] | [19] | [20]

CNC1C(O)C(OC2C(NC(=O)C(O)CN)CC(N)C(OC3OC(CN)C(O)C(O)C3O)C2O)OCC1(C)O (configuration not stated)
inactive: [1] | [2] | [3] | [4] | [5] | [6] | [8] | [9] | [10] | [11] | [12] | [13] | [14] | [15] | [16] | [17] | [18] | [19] | [20]

NC(=O)c1ncn(C2OC(CO)C(O)C2O)c1N (configuration not stated)
inactive: [1] | [2] | [3] | [4] | [5] | [6] | [7] | [8] | [9] | [10] | [11] | [12] | [13] | [14] | [15] | [16] | [17] | [18] | [19] | [20]

O=C(O)c1ccc(N[C@@H]2OC[C@@H](O)[C@@H](O)[C@@H]2O)cc1
inactive: [1] | [2] | [3] | [4] | [5] | [6] | [7] | [8] | [9] | [10] | [11] | [12] | [13] | [14] | [15] | [16] | [17] | [18] | [19] | [20]

Cc1onc(-c2c(F)cccc2Cl)c1C(=O)NC1C(=O)N2C1SC(C)(C)C2C(=O)O (configuration not stated)
inactive: [1] | [2] | [3] | [4] | [5] | [6] | [7] | [8] | [10] | [11] | [12] | [13] | [14] | [15] | [16] | [17] | [18] | [19] | [20]

Nc1nc(F)nc2c1ncn2[C@@H]1O[C@H](CO)[C@@H](O)[C@H]1O
inactive: [1] | [2] | [3] | [4] | [5] | [6] | [7] | [8] | [9] | [10] | [11] | [12] | [13] | [14] | [15] | [16] | [17] | [18] | [19] | [20]

COc1cccc(OC)c1C(=O)NC1C(=O)N2C1SC(C)(C)C2C(=O)O (configuration not stated)
inactive: [1] | [2] | [3] | [4] | [5] | [6] | [7] | [8] | [9] | [10] | [11] | [12] | [13] | [14] | [15] | [16] | [17] | [18] | [19] | [20]

CCCCCCCCCCCCCCCC(=O)OCC(COP(=O)(O)OCC[N+](C)(C)C)OC(=O)CCCCCCCCCCCCCCC (configuration not stated)
inactive: [1] | [2] | [3] | [4] | [5] | [6] | [7] | [8] | [9] | [10] | [11] | [12] | [13] | [14] | [15] | [16] | [17] | [18] | [19] | [20]

OCCOC[C@H]1O[C@H](OCCO)[C@H](OCCO)[C@@H](OCCO)[C@@H]1OCCO (tested in a mixture with another compound)
inactive: [1] | [2] | [3] | [4] | [5] | [6] | [7] | [8] | [9] | [10] | [11] | [12] | [13] | [14] | [15] | [16] | [17] | [18] | [20]

C/C1=C2/[N-]C(C(CC(N)=O)[C@@]2(C)CCC(=O)NCC(C)OP(=O)([O-])O[C@H]2[C@@H](O)[C@@H](n3cnc4cc(C)c(C)cc43)O[C@@H]2CO)[C@]2(C)N=C(/C(C)=C3N=C(/C=C4N=C1C(CCC(N)=O)C\4(C)C)[C@@H](CCC(N)=O)[C@]\3(C)CC(N)=O)[C@@H](CCC(N)=O)[C@]2(C)CC(N)=O.CC(=O)O.[Co] (some centres not stated)
inactive: [1] | [2] | [3] | [4] | [5] | [6] | [7] | [8] | [9] | [10] | [11] | [12] | [13] | [14] | [15] | [16] | [17] | [18] | [19] | [20]
